Screens as filed in PubChem BioAssay.
ELG1 genotoxic – genotoxicity induction in ELG1-luciferase HEK293T cells; HEK293T ELG1-luciferase reporter, luminescence, 16 h; Potency, µM (top dose mostly 46 µM), for inactives: top-dose activity change, positive = activation, hits mostly activators; 330,000 compounds, 1.3% hits; AID 504466; note: % of control where 0% means no effect; nearly all actives have a fitted effect of over 60% in size
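After overnight (16 hr) compound treatment at 37 °C, ELG1-luciferase HEK293T cells were lysed with ONE-Glo; luminescence quantified 30 min later at room temperature.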
NPC1 promoter act – activates the NPC1 promoter | AID 485313 | 320,000 compounds, 2.4% hits | Huh7 NPC1 promoter luciferase reporter, 24 h | Potency, µM (doses to about 9.22 µM), without a hit: top-dose activation, usual class: activators; note: % of control where 0% means no effect; nearly all actives have a fitted effect of over 60% in size
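Luminescence from an NPC1 promoter-driven luciferase reporter in stably transfected Huh7 cells was measured after 24 h compound treatment at 37 °C, followed by 10 min ambient incubation with luciferase detection reagent.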
KinaseGlo FLuc – Kinase-Glo luciferase inhibition (counter-screen); Q27757; Potency, µM (highest dose often 38.3 µM), inactives show at the top dose activity change, negative = inhibition, actives largely listed as inhibitors; Kinase-Glo luciferase, ATP luminescence, 8 min; 200,000 compounds, 0.28% hits; note: % is set by controls: 0 for no effect and ±100 for the full control effect; nearly all actives have a fitted effect of over 60% in size
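Luminescence was the read-out, taken after 8-minute incubation at ambient temperature. Luciferase turned over luciferin with 10 uM ATP in imidazole pH 7.2 buffer containing KCl, MgCl2, Tween 20 and BSA.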
Rab9 promoter act – activates the Rab9 promoter; AID 485297; Huh7 Rab9 promoter-luciferase reporter, luminescence, 24 h; Potency, µM (series often up to 9.22 µM), for the others: at the top dose activation, negative = inhibition, actives largely listed as activators; 320,000 compounds, 2.8% hits; note: % of control where 0% means no effect; nearly all actives have a fitted effect of over 60% in size
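Quantitative HTS format; Huh7 Rab9-luciferase reporter cells (1500/well) receive compound 2 h post-plating, incubate 24 h at 37 °C, then get luciferase reagent for 10 min before luminescence reading.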
FLuc counter – firefly luciferase modulation, counter-screen for miR-21 project. AID 588342. purified FLuc, Km substrates, luminescence inhibition. Potency, µM (top dose mostly 57.5 µM), for inactives: at the highest dose activity change, negative = inhibition, hits mostly inhibitors. 360,000 compounds, 6.9% hits;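 note: plate controls were vehicle for no effect and reference inhibitor for full effect; nearly all actives have a fitted effect of over 55% in size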
Target sequence (P08659 whole entry, looked up): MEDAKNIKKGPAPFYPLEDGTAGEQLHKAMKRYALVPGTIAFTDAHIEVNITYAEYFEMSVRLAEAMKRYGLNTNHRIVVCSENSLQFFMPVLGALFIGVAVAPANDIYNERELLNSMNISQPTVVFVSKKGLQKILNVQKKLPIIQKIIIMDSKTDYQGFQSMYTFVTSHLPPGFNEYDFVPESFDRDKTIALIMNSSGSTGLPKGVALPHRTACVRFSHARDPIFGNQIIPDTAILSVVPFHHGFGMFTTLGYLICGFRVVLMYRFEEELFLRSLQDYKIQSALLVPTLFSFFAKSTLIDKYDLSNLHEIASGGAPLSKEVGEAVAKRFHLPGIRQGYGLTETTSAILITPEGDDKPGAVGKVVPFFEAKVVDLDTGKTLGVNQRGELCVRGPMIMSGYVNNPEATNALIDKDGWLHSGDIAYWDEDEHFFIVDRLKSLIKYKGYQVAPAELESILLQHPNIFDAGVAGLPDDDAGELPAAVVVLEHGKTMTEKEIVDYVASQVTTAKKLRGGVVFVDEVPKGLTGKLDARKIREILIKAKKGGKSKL
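Purified P. pyralis luciferase (10nM final) with 10uM D-luciferin and 10uM ATP (Km levels) in 50mM Tris acetate pH 7.5, 10mM Mg acetate, 0.01% Tween-20, 0.05% BSA; qHTS 6-point titration, ~60 µM downward; luminescence read.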
SMN2 splice enh – enhancers of SMN2 splice variant expression; HEK293 SMN2-luciferase splicing reporter, luminescence, 30-36 h; Potency, µM (titrated, usually from 46.1 µM), for the others: at the highest dose activity change, positive = activation, hits mostly activators; 210,000 compounds, 2.8% hits; note: % of control where 0% means no effect; nearly all actives have a fitted effect of over 55% in size
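HEK293 cells carry an SMN2 minigene-luciferase reporter in which exon 7 inclusion puts luciferase in frame. Cells were seeded at 2000 cells/well, attached for 10-12 hours, then exposed to compounds for 30-36 hours at 37C before ONE-Glo luminescence.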
An asterisk follows results filed as active; ? = inconclusive; . = no result shown; [ ] = another dose, or the depositor's remark. Sampled rows, rich in hits. Any-hit rate of the full collection: about 7.5%. Calls come from the whole dose curve; as a rule, active = well fitted curve in the direction sought with a large enough effect; inconclusive = small, poorly fitted or top-dose-only effect, or another doubt; inactive = no such curve, though single readings can be large; an effect the other way counts as inactive or inconclusive. Potency is the fitted concentration of half-maximal effect.

SMILES	ELG1 genotoxic	NPC1 promoter act	KinaseGlo FLuc	Rab9 promoter act	FLuc counter	SMN2 splice enh
O=C(N/C=C/c1ccco1)OCc1ccccc1	?	?	-3%	3.5µM*	11µM*	13µM*
Nc1nonc1-c1noc(N2CCCCC2)n1	?	-2%	7%	?	19µM*	14%
CN(C)c1ccc(CNC(=O)Cn2c(=O)oc3cc(S(=O)(=O)N4CCCCCC4)ccc32)cc1	.	.	.	.	-16%	.
Cc1ccccc1C(=O)Nc1ccnn1C1CCN(Cc2cnn(C)c2)CC1	1%	-8%	.	2%	-1%	.
CC1CCc2c(sc(NC(=O)c3cc(-c4ccc(F)cc4)on3)c2C(N)=O)C1 (stereo not given)	.	.	.	.	-1%	1%
O=C(Nc1ccc(-c2nnn(CC(=O)N3CCN(C(=O)c4ccco4)CC3)n2)cc1)c1ccccc1F	-6%	16%	1%	24%	11µM*	-5%
Cc1ccc(Nc2nc(-c3cccnc3)cs2)cc1C	2.3µM*	?	.	?	0.85µM*	.
COC(=O)c1ccc(N/C=C\C(=O)c2ccc3c(c2)OCO3)cc1	18%	?	-7%	?	?	.
CCOC(=O)N1CCN(C(=O)CSc2nnc3[nH]c(=O)c(C)c(C)n23)CC1	8%	-2%	.	-3%	1%	.
COc1ccccc1NC(=O)CN1C(=O)C(C)(C)c2ccccc21	.	.	.	.	-2%	.
Cc1ccc(SCC(=O)Nc2ccc(N3CCN(c4ccccc4)CC3)c(F)c2)cc1	1%	3%	4%	-2%	4%	-14%
CCOc1ccc(N2CC(NC(=O)C(=O)c3c[nH]c4ccccc34)CC2=O)cc1 (stereo not given)	.	.	.	.	-5%	.
O=C(Nc1ccc(Br)cc1)N1CCCCC1	14%	?	-10%	?	15µM*	?
Cc1cccc(-c2ocnc2C(=O)Nc2ccccc2NC(=O)c2ccccn2)c1	-16%	-1%	.	0%	13µM*	.
COc1ccc(N=c2oc3ccccc3cc2C(=O)Nc2ccccn2)cc1OC	?	?	-14%	?	24µM*	10%
COc1ccccc1CNC(=O)c1c(O)nc2c(C)cccn2c1=O	.	.	.	.	-4%	-4%
O=C(CCc1nc2ccccc2[nH]1)NCc1ccc2c(c1)OCO2	1%	1%	-1%	-1%	-1%	-5%
O=C(N/N=C/c1ccncc1)c1nc2ccccc2c(=O)[nH]1	?	-5%	.	3%	-9%	.
CN(C)c1ccc(C(=O)OCC(=O)N2CCCCCC2)cc1	11%	?	0%	3.5µM*	?	22%
CCOc1ccc2nc(C)cc(Nc3cccc([N+](=O)[O-])c3)c2c1	26%	-4%	4%	-7%	-10%	8%
O=C(NNC(=S)NCc1ccc(Cl)cc1)c1ccc2c(c1)OCO2	2%	-2%	-4%	-11%	-4%	.
COc1cc(OC)c(OC)cc1/C=C/c1cc(C(=O)O)c2ccccc2n1	3%	-1%	0%	-8%	11µM*	-8%
COc1ccc(CCNC(=O)c2nc(-c3cccs3)no2)cc1OC	-5%	-6%	1%	-2%	-2%	-42%
O=C(COC(=O)c1ccco1)c1ccc2ccccc2c1	10%	-2%	-2%	9%	2.4µM*	-15%
O=[N+]([O-])c1cc(Br)c(OCc2nnc(-c3ccccc3)o2)c(Br)c1	-7%	0%	2%	3%	?	-9%
SMILES	ELG1 genotoxic	NPC1 promoter act	KinaseGlo FLuc	Rab9 promoter act	FLuc counter	SMN2 splice enh
C=C(C)CNC(=S)Nc1cccc(S(=O)(=O)NC2=NCCC2)c1	2%	0%	4%	1%	-1%	-9%
COc1ccc(NC(=S)Nc2ccccc2OC)c(OC)c1	2%	-6%	-1%	2%	-12%	-7%
COc1ccc(OC(=O)COc2cccc(C)c2)cc1	-2%	1%	.	3%	15µM*	.
O=C(N/N=C1\CCCc2ccccc21)c1cccc(Br)c1	4%	20%	-1%	15%	?	?
CCNC(=O)CC1SC(=Nc2cccc3ccccc23)N(C)C1=O (stereo not given)	3%	-7%	2%	1%	0%	10%
Cc1ccc(-c2cc(C(=O)NN=C3CCCC3)c3ccccc3n2)cc1	3%	0%	-3%	-4%	4.3µM*	-12%
Cc1nc2nc(-c3ccco3)nn2c(C)c1Cl	-1%	10%	-5%	0%	-19%	35µM*
CCCC(=O)Nc1cccc(-c2nc3ccccc3c(=O)o2)c1	-4%	1%	-15%	17%	1.3µM*	.
O=C(CSc1nnc(NC2CCCCC2)s1)Nc1ccc(N2CCOCC2)cc1	10%	17%	-11%	14%	13µM*	-13%
O=c1c2cc3c(cc2nc2sc(Nc4ccc(F)c(Cl)c4)nn12)OCO3	.	.	.	.	1%	18%
Cc1ccc(C(=O)OCC(=O)NC2CCCCCC2)c(C)c1	-2%	-2%	.	-2%	1%	.
CCC(=O)Nc1ccc2c(c1)ncn2-c1ccccc1C	4%	-2%	0%	0%	0%	1%
CC(C(c1cccs1)c1c(N)n(C)c(=O)n(C)c1=O)[N+](=O)[O-] (stereo not given)	-1%	-2%	.	1%	1%	.
COc1ccc(C(=O)N/N=C/c2ccc(OC(=O)c3cccs3)cc2)cc1	10%	5%	1%	-4%	0%	19%
Cc1ccc(C(=O)Nc2cc(C(C)C)c(O)c(C(C)C)c2)cc1	-7%	1%	-1%	0%	24µM*	11%
CC(C)c1ccc(-c2nnc(N)s2)cc1	18µM*	3.2µM*	-5%	2.2µM*	1.9µM*	14µM*
Cc1nn(-c2ccc(Cl)cc2)c(=O)c2ccccc12	?	4.5µM*	0%	2.8µM*	17µM*	13µM*
O=C(NNC(=O)c1ccccc1O)c1cccc(Br)c1	13%	?	.	19%	17µM*	.
C=CCC[C@@H](Cc1ccc(F)cc1)C(=O)OC[C@H](Cc1c[nH]c2ccccc12)NC(=O)[C@H](CC=C)CC(=O)N(CCO)Cc1ccccc1	-13%	.	.	.	.	.
Cc1[nH]c2c(ccc3cccnc32)c1C	5%	11%	.	18%	24µM*	.
COc1ccc(C(=O)/C=C2\NCC3c4ccccc4CCN3C2=O)cc1 (stereo not given)	0%	23%	1%	?	6µM*	9%
O=C(CSC(=S)N1CCOCC1)Nc1nc(=O)c2ccccc2s1	-2%	6%	-6%	0%	-11%	27%
O=C(Nc1ccc2c(c1)OCCO2)c1cccc(Cl)c1	?	3.2µM*	.	2µM*	3µM*	.
COc1cccc(NC(=O)Nc2ccc3nsnc3c2)c1	0%	?	1%	2.8µM*	7.6µM*	13µM*
O=C(c1ccncc1)N1N=C(c2ccc(Cl)cc2)CC1c1ccccc1O (stereo not given)	?	1%	.	24%	17µM*	.
